This note sets out measurements from PubChem BioAssay (NCATS).

Assay [1] is described as follows: Primary fluorescence-based thiol-reactive (MSTI) qHTS assay for identification of artifact compounds. (AID 1845221). Also: nearly all actives have a fitted effect of over 65% in size. Also: potency is read from the fitted curve at half-maximal effect.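 As to activity change, negative = thiol reactive: series mostly up to about 54 µM; thiol-reactive compounds lower the probe fluorescence signal.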 The essentials: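 qHTS titration of compound; 4 uM MSTI, PBS pH 7.4, 2% DMSO; 1 h RT, dark; fluorescence 525/598 nm; normalized to Acetyl-MSTI and MSTI; 4-parameter Hill fit.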
Assay [2] deals with Nanoluciferase (engineered Oplophorus gracilirostris luciferase). The experiment in a line: Primary Nanoluciferase (NLuc) qHTS assay for identification of artifact compounds. (AID 1845222).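 Also: series mostly up to about 54 µM; 0% = DMSO and -100% = no enzyme.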 The method, boiled down: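 Compounds are pinned into diluted (1:55) conditioned medium of NLuc-expressing S16 cells and held 15 min at room temperature protected from light. Nano-Glo substrate follows, and luminescence is read 5 min later.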

Assay [3] can be described thus: Primary redox qHTS assay for identification of artifact compounds. (AID 1845223).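 Also: 0% = DMSO and 100% = reference compound.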 The essentials:
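Redox-cycling detection via DTT (250 uM final) oxidation coupled to Amplex Red (25 uM)/HRP (250 mU/mL) in HBSS. 15 min preincubation plus 30 min after DTT, room temperature. Ex/Em 525/598 nm; 4-parameter Hill fit against DMSO and 10 uM DA3003.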

SMILES strings stand for the structures. A number with no mark means an inactive call. Records with an inconclusive call do not appear. Active and inactive are the calls of the source. Calls follow the shape of the dose curve; as a rule, active = well fitted curve in the direction sought with a large enough effect; inconclusive = small, poorly fitted or top-dose-only effect, or another doubt; inactive = no such curve, though single readings can be large; an effect the other way counts as inactive or inconclusive.

Consider `CC1(C)CCCC2(C)C1C(O)C=C(CO)C2(O)C(=O)O` (stereo unspecified), for which the Potency result in assay [1], in assay [2] and in assay [3] was “inactive” in each case.
For `CC(=O)O[C@@H]1[C@H](O[C@@H]2O[C@H](CO)[C@@H](O)[C@H](O)[C@H]2O)[C@@H](O[C@@H]2O[C@@H](C)[C@H](O)[C@@H](O[C@@H]3O[C@H](CO)[C@@H](O)[C@H](O)[C@H]3O)[C@H]2O)[C@H](OC(=O)C23CCC4(C)C(=CCC5C6(C)CC(O)C(O[C@@H]7O[C@H](C(=O)O)[C@@H](O)[C@H](O)[C@H]7O)C(C)(C(=O)O)C6CCC54C)C2CC(C)(C)CC3O)O[C@@H]1C` (stereo partly specified), the activity change, negative = thiol reactive in assay [1] is 205% [at 11.5 µM]. The activity, negative = inhibition in assay [2] is 0% [at 11.6 µM]. Further, the redox activity (% of DA3003) in assay [3] is 12.9% [at 11.5 µM].
For the compound `CC(C)CC1(C(=O)OCc2ccc(O[C@@H]3O[C@H](CO)[C@@H](O)[C@H](O)[C@H]3O)cc2)CC(=O)OC(C(=O)O)CC(=O)OCC2OC(O1)C(OC(=O)/C=C/c1ccc(O)cc1)C(O)C2O` (stereo partly specified), in assay [1], the activity change, negative = thiol reactive was 14.7% [at 11.5 µM]. Besides, the activity, negative = inhibition in assay [2] is -4.21% [at 11.6 µM]. In assay [3], the redox activity (% of DA3003) is 23.6% [at 11.5 µM].
Turning to `COC(=O)[C@]12C(=O)C(C)=C(O)[C@@]1(C)C(C)=CC1[C@@]34CC[C@@H](OC(C)=O)C(C)(C)C3[C@H](C[C@]12C)OC4=O` (stereo partly specified), the Potency result in assay [1], in assay [2] and in assay [3] was “inactive” throughout.
For `CC(C)c1nc(N(C)S(C)(=O)=O)nc(-c2ccc(F)cc2)c1/C=C/[C@@H](O)C[C@@H](O)CC(=O)O`, the Potency entry in assay [1], in assay [2] and in assay [3] was “inactive” each time.
With `COc1cc(C[C@H]2COC(=O)[C@@H]2Cc2ccc(O)c(OC)c2)ccc1O`, the Potency in assay [1] was 14.7 µM (active). The Potency entry in assay [2] and in assay [3] was “inactive” throughout.
In the case of `C[C@H]1CN(C[C@H](Cc2ccccc2)C(=O)NCC(=O)O)CC[C@@]1(C)c1cccc(O)c1`, the Potency entry in assay [1], in assay [2] and in assay [3] was “inactive” throughout.
On to `C[C@@H]1O[C@@H](O[C@H]2[C@H](OC(=O)[C@]34CCC(C)(C)C[C@H]3C3=CCC5[C@@]6(C)C[C@H](O)[C@H](O[C@@H]7O[C@H](CO[C@@H]8OC[C@H](O)[C@H](O)[C@H]8O)[C@@H](O)[C@H](O)[C@H]7O)C(C)(C)C6CC[C@@]5(C)[C@]3(C)C[C@H]4O)OC[C@@H](O)[C@@H]2O)[C@H](O)[C@H](O[C@@H]2OC[C@](O)(CO)[C@H]2O)[C@H]1O[C@@H]1OC[C@H](O)[C@H](O[C@@H]2OC[C@@H](O)[C@H](O)[C@H]2O)[C@H]1O` (stereo partly specified), for which, in assay [1], the activity change, negative = thiol reactive is 452% [at 11.5 µM]. Moreover, the activity, negative = inhibition in assay [2] was 3.55% [at 11.6 µM]. The redox activity (% of DA3003) in assay [3] was 10.3% [at 11.5 µM].
For the compound `CCC(=O)O[C@]1(C(=O)CCl)[C@@H](C)C[C@H]2[C@@H]3C[C@H](F)C4=CC(=O)C=C[C@]4(C)[C@@]3(F)[C@@H](O)C[C@@]21C`, the Potency result in assay [1], in assay [2] and in assay [3] was “inactive” throughout.
As to `CC1=C2C3OC(=O)C(C)C3(O)CCC2(C)CCC1=O` (stereo unspecified), in assay [1], the Potency was 23.8 µM (active). Besides, the Potency result in assay [2] and in assay [3] was “inactive” in each case.
For the compound `Cc1ncc([N+](=O)[O-])n1CC(O)CN1CCOCC1` (stereo unspecified), the Potency entry in assay [1], in assay [2] and in assay [3] was “inactive” throughout.
With `CC(=O)N1CCN(NC(=O)c2ccc(F)cc2)CC1`, the Potency entry in assay [1], in assay [2] and in assay [3] was “inactive” throughout.
With `CC(C)c1ccc(CC(=O)N2CCC[C@@H](c3cccc(OC(C)(C)C(=O)O)c3)C2)cc1`, the Potency entry in assay [1], in assay [2] and in assay [3] was “inactive” throughout.
As for `COc1ccccc1-n1c(SCC(=O)Nc2nc3ccc(C)cc3s2)nc2c(c1=O)SCC2`, the Potency result in assay [1], in assay [2] and in assay [3] was “inactive” in each case.
Regarding `C=C[C@H]1[C@H](O[C@@H]2O[C@H](CO)[C@@H](O)[C@H](O)[C@H]2O)OC=C2C(=O)OCC[C@]21O`, the Potency in assay [1] was 11.7 µM (active). Further, the Potency result in assay [2] and in assay [3] was “inactive” each time.
As to `COc1ncc(-c2ccc3c(Nc4cc(Oc5cc(F)cc(F)c5)cc(C(=O)O)c4)c(S(=O)(=O)NC4CC4)cnc3c2)c(OC)n1`, the Potency result in assay [1], in assay [2] and in assay [3] was “inactive” each time.
For `O=C(c1ccc(NS(=O)(=O)c2cccc3cccnc23)cc1)N1CCN(CC2CC2)CC1`, the Potency entry in assay [1], in assay [2] and in assay [3] was “inactive” throughout.
`Cc1nnc(C(C)C)n1C1CC2CCC(C1)N2CCC(NC(=O)C1CCC(F)(F)CC1)c1ccccc1` (stereo unspecified): the Potency entry in assay [1], in assay [2] and in assay [3] was “inactive” each time.
With `CCC(C)(O)C(O)C(=O)OCc1ccc(O[C@@H]2O[C@H](CO)[C@@H](O)[C@H](O)[C@H]2O)c(OC)c1` (stereo partly specified), the Potency entry in assay [1], in assay [2] and in assay [3] was “inactive” in each case.
As for `CC1(C)CC[C@]2(C(=O)O)CC[C@]3(C)C(=CCC4[C@@]5(C)CCC(O[C@@H]6OC[C@H](O)[C@H](O)[C@H]6O[C@@H]6O[C@H](CO)[C@@H](O)[C@H](O)[C@H]6O)[C@@](C)(CO)C5CC[C@]43C)[C@@H]2C1` (stereo partly specified), the Potency result in assay [1], in assay [2] and in assay [3] was “inactive” each time.
With `C=C(C(=O)O)[C@@H]1CC=C2CCC[C@H](C)[C@@]2(C)C1`, the Potency entry in assay [1], in assay [2] and in assay [3] was “inactive” in each case.
`C[C@@H]1CC[C@]2(C(=O)O[C@@H]3O[C@H](CO)[C@@H](O)[C@H](O)[C@H]3O)CC[C@]3(C)C(=CCC4[C@@]5(C)C[C@@H](O)[C@H](O)C(C)(C)C5CC[C@]43C)C2[C@]1(C)O` (stereo partly specified): the Potency entry in assay [1], in assay [2] and in assay [3] was “inactive” each time.
